# Results filed as inconclusive are left out. A call without a number means that no potency is given here. The source made the active and inactive calls. The call rests on the fitted dose curve; in most records, active means well fitted inhibition curve with a large enough effect; inconclusive means small, poorly fitted or top-dose-only effect, or effect the other way; inactive means no such curve, though single readings can be large or run the other way.
# Target: Thyroid hormone receptor beta (Homo sapiens) (UniProt P10828)
# Sequence (P10828 whole entry, looked up): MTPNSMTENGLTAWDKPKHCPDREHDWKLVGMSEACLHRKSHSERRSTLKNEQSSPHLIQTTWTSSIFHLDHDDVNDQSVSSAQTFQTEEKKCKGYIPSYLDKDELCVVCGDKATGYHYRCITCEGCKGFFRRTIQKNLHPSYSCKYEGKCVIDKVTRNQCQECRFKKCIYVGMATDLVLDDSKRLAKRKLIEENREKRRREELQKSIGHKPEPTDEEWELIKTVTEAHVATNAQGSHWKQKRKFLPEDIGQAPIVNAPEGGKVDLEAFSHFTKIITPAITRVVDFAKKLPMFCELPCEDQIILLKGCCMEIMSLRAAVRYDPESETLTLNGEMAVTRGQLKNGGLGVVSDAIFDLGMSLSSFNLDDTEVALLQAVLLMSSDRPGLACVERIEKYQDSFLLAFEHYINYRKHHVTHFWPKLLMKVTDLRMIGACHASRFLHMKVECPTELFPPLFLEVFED
# Assay: Cell-based Gene Reporter Secondary Assay to Characterize qHTS Inhibitors of the Interaction of Thyroid Hormone Receptor and Steroid Receptor Coregulator 2
# Text: NIH Molecular Libraries Probe Production Network [MLPCN] NIH Chemical Genomics Center [NCGC] MLPCN Grant: DK058080 Assay Provider: R. Kip Guy, St. Jude Children's Research Hospital NCGC Assay Overview: Thyroid receptor (TR) regulates many homeostatic processes including basal metabolism, cardiovascular function, body weight, and lipid trafficking. TR modulators are potential therapeutics for obesity and hyperlipidemias but current thyroid analogs have undesirable side effects, particularly cardiac stimulation. This secondary assay characterized selected actives identified in the qHTS for Inhibitors of the Interaction of Thyroid Hormone Receptor and Steroid Receptor Coregulator 2. The human follicular thyroid carcinoma cell line WRO (kindly provided by Dr. M. D. Ringel) stably expresses TRbeta and a luciferase reporter gene fused to TR response element. The addition of T3 ligand elevates expression of the TRE luciferase reporter. This assay measures the transcriptional activity of compounds.
# NCGC Assay Protocol Summary: Cells were maintained in RPMI 1640 culture medium supplemented with 10% heat-inactivated FBS, 0.33 mg/ml hygromycin, 0.33 mg/ml geneticin, 50 units/ml penicillin, 50 ug/ml streptomycin. […] Following incubation, plates were equilibrated at ambient temperature for 30 min, 30 ul of Bright-Glo (Promega) was added and luminescence was detected by an EnVision (PerkinElmer).
row,Compound,Potency
1,COP(=S)(OC)Oc1ccc([N+](=O)[O-])cc1,3.98 µM (active)
2,CCCCCn1c(N)c(C(=O)NCc2cccs2)c2nc3ccccc3nc21,inactive

# Source: PubChem BioAssay AID1567 (National Center for Advancing Translational Sciences (NCATS), 2009)
